Experimental findings from PubChem BioAssay are described below.

Active and inactive are the calls of the source. Unless noted, no rule for the calls is given here.

Test [1] has as its system Wnt5a (protein binding on small-molecule microarray). In words: Wnt5a binders on small-molecule microarray, primary screen, biophysical, 635/667 nm fluorescence (AID 1142).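 Also: fluorescence read at 667 nm with signal to noise per printed feature.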 Conditions: 635 nm fluorescence, higher = more signal.
Test [2] in a line: cell viability in Huh7 cells, primary screen, cytotoxicity control for HCV replication inhibitor project, CellTiter-Glo luminescence, basal, 48 h (AID 1143).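 Also: Huh7 hepatoma cells carrying a hepatitis C replication reporter with no stimulus; test concentration not given here.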 Conditions: Huh7 HCV replicon, higher = more signal, called active from +8 up or from −8 down.
Test [3] is described as follows: P. aeruginosa biofilm formation inhibitors, primary screen, PAO1 strain, BacTiter-Glo luminescence, LB-PBS (AID 1144). To be noted: 12 h, higher = more signal.
Test [4] in a line: CREB reporter modulators without forskolin, primary screen, cell-based, PC12, CRE-LacZ reporter, unstimulated (AID 1145). To be noted: no forskolin, luminescence, 4.5 h, higher = more signal, called active from +8 up or from −8 down.
Test [5] in a line: CREB reporter modulators under forskolin, primary screen, cell-based, PC12, CRE-LacZ reporter, forskolin-stimulated (AID 1146).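 Also: PC12 cells with 6xCRE LacZ reporter stimulated by forskolin 10 µM; beta-galactosidase reporter signal reflecting CREB driven transcription.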 To be noted: luminescence, 4.5 h, higher = more signal, called active from +8 up or from −8 down.
Test [6] addresses Streptavidin (Streptomyces avidinii) (UniProt P22629). The test can be described thus: streptavidin binders on small-molecule microarray, primary screen, artefact control for SMM compound annotation, biophysical, 635/667 nm fluorescence (AID 1147).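 Also: signal reflects streptavidin binding to arrayed compounds as a control protein.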 Conditions: streptavidin binding, higher = more signal.
A short description of test [7]: small-molecule binders of probe aInhba, primary screen, biochemical, small-molecule microarray, 635/667 nm fluorescence (AID 1148).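 Also: score merges 667nm spot fluorescence with signal-to-noise for antibody binding to printed compounds.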 To be noted: higher = more signal.
Test [8] addresses Torsin-1A (Homo sapiens) (UniProt O14656). The test can be described thus: torsin A binders from cell lysate, primary screen, small-molecule microarray, wild-type, 635/667 nm (AID 1149). To be noted: COS7 hTOR1A-WT lysate, 635 nm fluorescence, higher = more signal.
For test [9] the target is unchanged. The test can be described thus: small-molecule binders of mutant TOR1A in lysate, primary screen, cell lysate, small-molecule microarray, COS7 lysate, 635/667 nm fluorescence (AID 1150).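 Also: score pools 667 nm emission and signal to noise measuring lysate protein binding.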 To be noted: COS7 hTOR1A mutant lysate, 635 nm fluorescence, higher = more signal.
For test [10], the system named is Sonic hedgehog protein (Shh). The test can be described thus: small-molecule binders of Shh protein, primary screen, biochemical, small-molecule microarray, 635/667 nm fluorescence (AID 1151).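 Also: Shh protein binding to compounds spotted on small-molecule microarray slides; score combines spot fluorescence intensity with signal-to-noise across triplicate slides.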 To be noted: small-molecule microarray binding, 635 nm fluorescence; higher = more signal.

Streptavidin (Streptomyces avidinii), sequence (P22629 whole entry, looked up): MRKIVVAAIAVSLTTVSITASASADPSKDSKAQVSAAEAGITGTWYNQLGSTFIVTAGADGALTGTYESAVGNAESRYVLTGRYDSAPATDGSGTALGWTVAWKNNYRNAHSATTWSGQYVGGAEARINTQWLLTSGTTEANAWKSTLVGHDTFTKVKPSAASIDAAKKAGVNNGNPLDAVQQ
Torsin-1A (Homo sapiens), sequence (O14656 whole entry, looked up): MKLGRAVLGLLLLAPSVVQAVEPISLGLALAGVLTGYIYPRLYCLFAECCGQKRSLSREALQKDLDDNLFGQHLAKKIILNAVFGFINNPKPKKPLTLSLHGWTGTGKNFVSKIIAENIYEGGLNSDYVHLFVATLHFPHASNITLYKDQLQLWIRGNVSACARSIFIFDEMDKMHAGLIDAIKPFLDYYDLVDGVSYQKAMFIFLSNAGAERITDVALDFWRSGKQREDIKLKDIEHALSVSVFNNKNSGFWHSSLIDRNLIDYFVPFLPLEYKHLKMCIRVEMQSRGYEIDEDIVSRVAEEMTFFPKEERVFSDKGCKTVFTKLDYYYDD

Take `C=C(CCCC)C(=O)CC[C@@H](OC(=O)c1ccccc1-c1ccccc1C(=O)O)c1ccccc1OCCO`: the composite z-score in test [1] is 0.0726; in test [6], -0.34; in test [7], -0.157; in the test with Torsin-1A (Homo sapiens) [8], 1.21; with Torsin-1A (Homo sapiens) [9] it was 0.818; in test [10], 1.56. Also, the z-score was -1.62 (inactive) in test [2], -0.131 (inactive) in test [3], 6.69 (inactive) in test [4] and 2.06 (inactive) in [5].
As to `[N-]=[N+]=NCc1ccccc1[C@@H]1OC(c2ccc(OCCCO)cc2)=N[C@]1(Cc1ccccc1N=[N+]=[N-])C(=O)NCC(O)CO` (stereo not given in full), the composite z-score in [1] is 0.88; in test [6] it was 1.74; in test [7], 0.791; in the test with Torsin-1A (Homo sapiens) [8] it was 0.553; with Torsin-1A (Homo sapiens) [9], 1.65; in test [10] it was -0.771. Moreover, the z-score in [2] is -1.49 (inactive); in test [3], 0.12 (inactive); in test [4], 0.47 (inactive); in [5], -0.806 (inactive).
Regarding `COCCOC(=O)N1C(=O)[C@@]2(c3cc(C#CCC(C(=O)OC)C(=O)OC)ccc31)[C@H](C(N)=O)[C@H]1C(=O)O[C@H](c3ccccc3)[C@H](c3ccccc3)N1[C@@H]2c1ccc(O)cc1`, the composite z-score in test [1] is 0.449; in test [6], -0.0413; in test [7] it was -0.0405; with Torsin-1A (Homo sapiens) [8] it was 0.551; with Torsin-1A (Homo sapiens) [9], 0.919; in test [10], 1.75. For the same compound, the z-score in [2] was -5.41 (inactive); in [3], -1.01 (inactive); in test [4], -0.168 (inactive); in [5], -0.339 (inactive).
On to `COCCCNC(=O)[C@@H]1c2ccccc2C(=O)N(Cc2ccc(OC(F)(F)F)cc2)[C@H]1c1ccc(CO)cc1`, for which the composite z-score in test [1] was 0.53; in test [6], -0.0096; in test [7] it was -0.0221; with Torsin-1A (Homo sapiens) [8] it was 0.0966; with Torsin-1A (Homo sapiens) [9], 0.281; in test [10], 1.09. For the same compound, the z-score in test [2] was -0.429 (inactive); in test [3] it was 0.0789 (inactive); in test [4] it was 0.674 (inactive); in test [5] it was 0.0988 (inactive).
Take `CC1CC/C=C\[C@H]2OC34C=CCN(Cn5nnc6ccccc65)C(=O)[C@H]3N(CCCCCCO)C(=O)[C@@H]4C2C(=O)O1` (stereo not given in full): the composite z-score in [1] is -0.755; in test [6] it was -0.399; in [7], -0.12; with Torsin-1A (Homo sapiens) [8], -1.51; with Torsin-1A (Homo sapiens) [9] it was -1.11; in [10], -0.415. Further, the z-score is 0.835 (inactive) in [2], -1.18 (inactive) in test [3], -0.0859 (inactive) in test [4] and 0.19 (inactive) in test [5].
In the case of `CCOC(=O)C1=C[C@@H](C(C)(C)C)N(S(=O)(=O)c2ccc(C)cc2)[C@H]1c1ccc(C#N)cc1`, the composite z-score was 0.327 in test [1]; 0.948 in test [6]; 0.0785 in test [7]; 0.855 with Torsin-1A (Homo sapiens) [8]; 1.57 with Torsin-1A (Homo sapiens) [9]; -0.264 in test [10]. The z-score was -3.61 (inactive) in test [2], 0.261 (inactive) in test [3], -0.228 (inactive) in test [4] and 0.624 (inactive) in test [5].
